Hits are enriched below; roughly 7.9% of the tested compounds scored in any of these assays.
KB-3-1 cytotox – qHTS assay for MDR1-selective chemotherapeutics: Primary screen using the parental adenocarcinoma cell KB-3-1; KB-3-1 viability, CellTiter-Glo ATP luminescence, 72 h; Potency, µM (doses to about 46.1 µM), usual class: cytotoxic; hit rate 1.4% among 400,000; AID 1347075, 2019; further: on the % scale 0 is the no-effect control and ±100 the full control effect; nearly all actives have a fitted effect of over 60% in size
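Here the drug-naive KB-3-1 line serves as comparator for MDR sub-line selectivity; cells received compound titrations, 72 h at 37 °C, then CellTiter-Glo readout.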
KB-V1 MDR tox – qHTS assay for MDR1-selective chemotherapeutics: Primary screen using the drug-selected MDR subline cells KB-V1; KB-V1 MDR cells viability, CellTiter-Glo, 72 h; Potency, µM (series often up to 46.1 µM), most hits filed as cytotoxic; hit rate 3.4% among 400,000; AID 1347076, 2019; further: on the % scale 0 is the no-effect control and ±100 the full control effect; nearly all actives have a fitted effect of over 60% in size
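qHTS viability screen in drug-selected KB-V1 MDR cells: 72 h compound treatment at 37 degrees C, ATP luminescence end point.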
MCF10A rerep – A quantitative high throughput screen for small molecules that induce DNA re-replication in MCF 10a normal breast cells; MCF 10A DNA re-replication, Hoechst nuclear intensity, 48 h; Potency, µM (series often up to 46.1 µM), inactives show at the top dose activity, positive = re-replication, usual class: activators; hit rate 2.9% among 350,000; AID 624296, 2012; further: % of control where 0% means no effect; nearly all actives have a fitted effect of over 50% in size
HT1080 IDH1KD tx – qHTS for induction of synthetic lethality in tumor cells producing 2HG: qHTS for the HT-1080-IDH1KD cell line; Potency, µM (top dose mostly 46.1 µM), without a hit: at the top dose activity, negative = toxicity, actives largely listed as cytotoxic; HT-1080 IDH1 knockdown viability, ATP luminescence, 48 h; AID 686971, 2013; hit rate 2% among 360,000;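 further: 0% = DMSO wells and -100% = cell-free medium wells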
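HT-1080-IDH1KD cells (IDH1 knocked down), 750/well in RPMI with 5% FBS, treated with compound 48 h at 37 degrees C. Viability by CellTiter-Glo luminescence, normalised to DMSO and no-cell wells; concentration-response curves classed.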
HT1080NT lethal – qHTS for induction of synthetic lethality in tumor cells producing 2HG: qHTS for the HT-1080-NT fibrosarcoma cell line; HT-1080-NT fibrosarcoma viability, CellTiter-Glo ATP luminescence, 48 h; Potency, µM (series often up to 46.1 µM), inactives show at the top dose activity, negative = less viability, most hits filed as cytotoxic; hit rate 1.6% among 360,000;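 further: NT is the 2HG producing partner of a matched IDH1 knockdown line; 0% = DMSO-treated cells and -100% = media-only wells without cells; nearly all actives have a fitted effect of over 55% in size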
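750 cells/well, RPMI + 5% FBS; 2 h settle, compound pin-transfer, 48 h at 37 degrees C. CellTiter-Glo 10 min RT, luminescence. Normalized to DMSO and media-only wells.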
SW480 rereplic – A quantitative high throughput screen for small molecules that induce DNA re-replication in SW480 colon adenocarcinoma cells; Potency, µM (highest dose often 46.1 µM), for inactives: at the highest dose re-replication activation, most hits filed as activators; SW480 DNA re-replication, Hoechst DNA content imaging, 48 h; hit rate 1.8% among 340,000; AID 624297, 2012; further: % of control where 0% means no effect; nearly all actives have a fitted effect of over 55% in size
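Image-based DNA-content assay: after two days of treatment, nuclei were labelled with the DNA dye Hoechst and imaged, and hits were compounds raising the count of nuclei showing high fluorescence intensity.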
* = called active by the depositor; i = inactive; ? = inconclusive; · = not tested or not shown; [ ] = remark or other dose. The call rests on the fitted dose curve; in most records, active means well fitted curve in the direction sought with a large enough effect; inconclusive means small, poorly fitted or top-dose-only effect, or another doubt; inactive means no such curve, though single readings can be large; an effect the other way counts as inactive or inconclusive. Potency means the concentration at half of the fitted maximal effect.

SMILES	KB-3-1 cytotox	KB-V1 MDR tox	MCF10A rerep	HT1080 IDH1KD tx	HT1080NT lethal	SW480 rereplic
NNC(=O)c1nn(-c2ccc(Cl)cc2)ccc1=O	i	i	4%	3%	8%	-7%
COc1ccc(-c2c(-c3ccc(OC)c(C)c3O)n[nH]c2C)cc1	i	i	?	18µM*	?	3%
O=C(CCN1C(=O)/C(=C/c2ccccc2F)SC1=S)N[C@@H](CO)Cc1ccccc1	?	i	?	?	-1%	22µM*
CNC(=S)N(CCc1ccc(S(N)(=O)=O)cc1)C1CC(=O)N(c2ccccc2F)C1=O (centres undefined)	?	i	7%[9.22 µM]	-13%	-22%	5.8µM*
COc1ccccc1-c1nn(CCC(=O)Nc2ccccc2)c2nc(C)cc(C)c12	i	i	·	·	·	·
COc1ccc(CC(=O)Nc2ccccc2-c2ccccc2)cc1OC	?	15µM*	3%	-9%	-7%	1%
COC(=O)Nc1ccc(S(=O)(=O)N2CCCCC2)cc1	?	8.2µM*	7%	-24%	-25%	-3%
Cc1ccc(S(=O)(=O)CC(=O)Nc2ccc(S(=O)(=O)Nc3ccccn3)cc2)cc1	i	i	1.5µM*	-3%	4%	-50%
COc1ccc(N2C(=NC(=O)C3CCCCC3)SC3CS(=O)(=O)CC32)cc1OC (centres undefined)	i	?	0%	5%	6%	-2%
CC(C)CCCCCCc1ccc(O)cc1	·	·	30µM*	·	·	10%
CC(C)NC(=O)C1(C)CCN1C(=O)c1ccc(F)c(Cl)c1 (centres undefined)	i	i	·	6%	11%	·
COc1ccc(NC(=O)c2oc3ccc(S(=O)(=O)N4CCCCC4)cc3c2C)cc1	i	6.5µM*	·	·	·	·
Cc1occc1C(=O)N/N=C/C=C\c1ccccc1[N+](=O)[O-]	i	i	1%	19%	29%	0%
CCC1CCCCN1C(=O)COC(=O)c1cc(C)nc2ccccc12 (centres undefined)	i	?	10%	-2%	-2%[9.24 µM]	-13%
CC(C)C(=O)N=C1SC2CS(=O)(=O)CC2N1Cc1ccccc1 (centres undefined)	i	i	?	12%	5%	-2%
O=C1C(=Cc2ccc(Cl)cc2)CCc2ccccc21	i	i	·	?	?	·
Cc1nnc(SCC(=O)N2CCC(c3noc4ccc(F)cc34)CC2)s1	i	?	?	4%	3%	-2%
Cc1cccc(-n2c(-c3csc4ccccc34)n[nH]c2=S)c1	i	i	28%	3%	2%	-1%
COc1ccc(C2/C=C\CN(S(=O)(=O)c3ccc(C)cc3)CC(=O)N2Cc2ccc(F)cc2)cc1 (centres undefined)	i	i	6%	6%	8%	4%
CC(C)Oc1ccc(Cl)cc1Nc1nc(NCCO)nc(N2CCCC2)n1	i	?	23µM*	·	·	?
NC(=O)CN1C(=O)C2C3C=CC(C3)C2C1=O (centres undefined)	i	i	-1%	19%	19%	-5%
O=C(c1ccc(CNS(=O)(=O)c2ccc(Br)cc2)cc1)N1CCCCC1	i	i	10%	-3%	-1%	16%
COCCn1cnnc1SCC(=O)Nc1cc(C)on1	i	?	-3%	22%	-2%	-7%
O=C1CCCCC(=O)N(c2ccccc2)c2ccccc21	i	18µM*	1%	-11%	-15%	-1%
CCOc1ncccc1C(=O)N1CCCSC1=Nc1ccc(C(C)=O)cc1	i	i	0.92µM*	-5%	-2%	8%
SMILES	KB-3-1 cytotox	KB-V1 MDR tox	MCF10A rerep	HT1080 IDH1KD tx	HT1080NT lethal	SW480 rereplic
Cc1nc(N2CCN(c3ccccc3O)CC2)c2c(-c3ccccc3)csc2n1	?	i	13µM*	?	-27%	?
O=C(C1CCN(c2ncnc3c2nc2n3CCCCC2)CC1)N1CCN(c2ccc(F)cc2)CC1	?	i	-1%	-7%	-1%	7%
CC(=O)N(C1=C(Cl)C(=O)c2ccccc2C1=O)C1CCCCC1	?	?	?	2.9µM*	4.1µM*	?
OCCN1CCN(CC/C=C2/c3ccccc3CSc3ccccc32)CC1	i	i	10%	-21%	-10%	-10%
CC(=O)OC1CCC2(C)C(CCC3C4CC=C(C(C)=O)C4(C)OC(=O)CC32)C1 (centres undefined)	23µM*	?	·	10µM*	?	·
C=CCc1ccccc1OCC(O)CN1CCN(c2ccc(OC)cc2)CC1 (centres undefined)	i	i	16%	3%	0%	3%
CC(=O)Nc1ccc(NC(=O)COC(=O)CCNS(=O)(=O)c2c(Cl)cccc2Cl)cc1	i	i	-2%	2%	1%	1%
Cc1nn(Cc2ccc(C(=O)Nc3ccccc3F)cc2)c(C)c1Cl	i	i	23µM*	-7%	-2%	-7%
CCN1C(=O)c2cccc3c(S(=O)(=O)Nc4ccc(O)c(C(=O)O)c4)ccc1c23	i	i	6%	25%	8%	0%
O=C1NC2(CCC3(CC2)OCCO3)NN1c1ccc(Cl)cc1	?	i	?	6.5µM*	?	?
CNc1cncc(-c2cc(OC)ccc2OC)n1	i	i	·	-1%	-9%	·
Cc1ccc(NC(=O)CSc2ccccc2NC(=O)c2cccc(Cl)c2)cc1Cl	i	?	3%	12%	3%	·
Fc1cccc2sc(Nc3nc4cc5c(cc4s3)OCCO5)nc12	?	i	5.2µM*	?	?	-6%
Cc1ccc(NS(=O)(=O)c2cc(NC(=O)C(C)Oc3ccccc3)ccc2C)c(C)c1 (centres undefined)	?	18µM*	23%	?	-30%	2%
O=C(c1cccs1)N1C[C@@H](n2cc(C3CC3)nn2)[C@H](O)C[C@@H]1c1ccc(Cl)cc1	i	i	·	-8%	-13%	·
Cc1cc2ccccc2n1CCNC(=O)c1ccc(S(=O)(=O)N2CCOCC2)cc1	i	i	3.7µM*	?	-20%	16µM*

High-throughput results deposited in PubChem by National Center for Advancing Translational Sciences (NCATS).
